Only some compounds are listed: those with a hit (about 7.3% of all), similar ones and a draw of the others.
NPC1 prom act – NPC1 promoter activation; 2.4% of 320,000 active; Huh7 NPC1 promoter luciferase reporter, 24 h; Potency, µM (series often up to 9.22 µM), for the others: at the highest dose activation, usual class: activators; note: % of control where 0% means no effect; nearly all actives have a fitted effect of over 60% in size
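Luminescence read-out of NPC1 promoter-driven luciferase in stably transfected Huh7 cells; compounds delivered in DMSO and left 24 h at 37C, 5% CO2, qHTS titration format.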
Luc counter – counter-screen: inhibitors of Kinase-Glo firefly luciferase; Potency, µM (doses to about 38.3 µM), for the others: at the highest dose activity change, negative = inhibition, usual class: inhibitors; Q27757; Kinase-Glo luciferase, ATP luminescence, 8 min; 0.28% of 200,000 active; note: % is set by controls: 0 for no effect and ±100 for the full control effect; nearly all actives have a fitted effect of over 60% in size
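Light output from Kinase-Glo luciferase with luciferin and 10 uM ATP in 50 mM imidazole pH 7.2, KCl, MgCl2, Tween 20, BSA; compound pin-delivered, 8-min ambient incubation, then luminescence read.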
FLuc modulator – firefly luciferase modulation, counter-screen for miR-21 project. 6.9% of 360,000 active. Potency, µM (doses to about 57.5 µM), without a hit: at the top dose activity change, negative = inhibition, hits mostly inhibitors. purified FLuc, Km substrates, luminescence inhibition. P08659;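 note: plate controls were vehicle for no effect and reference inhibitor for full effect; nearly all actives have a fitted effect of over 55% in size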
Target sequence (P08659 whole entry, looked up): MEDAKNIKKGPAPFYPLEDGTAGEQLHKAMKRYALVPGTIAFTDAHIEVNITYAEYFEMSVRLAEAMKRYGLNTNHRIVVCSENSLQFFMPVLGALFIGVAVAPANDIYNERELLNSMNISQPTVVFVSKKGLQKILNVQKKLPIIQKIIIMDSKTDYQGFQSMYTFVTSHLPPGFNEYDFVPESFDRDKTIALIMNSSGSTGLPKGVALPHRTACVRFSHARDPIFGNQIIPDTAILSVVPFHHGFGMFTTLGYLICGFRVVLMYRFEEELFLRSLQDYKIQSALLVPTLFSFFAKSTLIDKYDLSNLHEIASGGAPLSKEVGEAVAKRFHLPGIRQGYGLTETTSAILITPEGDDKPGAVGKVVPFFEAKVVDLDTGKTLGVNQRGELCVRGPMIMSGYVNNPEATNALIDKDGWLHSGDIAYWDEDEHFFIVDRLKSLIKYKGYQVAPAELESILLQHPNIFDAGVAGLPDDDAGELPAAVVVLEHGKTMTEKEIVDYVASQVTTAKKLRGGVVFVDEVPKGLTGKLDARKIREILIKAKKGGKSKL
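Purified P. pyralis luciferase, 10 nM final, with Km-level 10 uM D-luciferin and 10 uM ATP in 50 mM Tris acetate pH 7.5, 10 mM Mg acetate, 0.01% Tween-20, 0.05% BSA; 6-point qHTS titration about 60 µM downward; luminescence read.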
Rab9 promoter act – Rab9 promoter activation; Huh7 Rab9 promoter-luciferase reporter, luminescence, 24 h; Potency, µM (titrated, usually from 9.22 µM), for inactives: at the top dose activation, negative = inhibition, usual class: activators; 2.8% of 320,000 active; AID 485297; note: % of control where 0% means no effect; nearly all actives have a fitted effect of over 60% in size
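Stable Rab9-luc Huh7, 1500 cells/well, 2 h settle; cmpd in DMSO, 24 h, 37 °C/5% CO2; luciferase reagent 10 min RT; luminescence.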
SMN2 splice up – increases expression of the SMN2 splice variant; AID 1458; 2.8% of 210,000 active; Potency, µM (highest dose often 46.1 µM), for the others: top-dose activity change, positive = activation, usual class: activators; HEK293 SMN2-luciferase splicing reporter, luminescence, 30-36 h; note: % of control where 0% means no effect; nearly all actives have a fitted effect of over 55% in size
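qHTS luciferase splicing reporter: luminescence rises when SMN2 exon 7 is included in transfected HEK293 cells. Compound exposure lasted 30-36 h at 37C, with 4.5 mM final sodium butyrate as control, followed by a ONE-Glo read.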
Starred values were filed as active, the others as inactive; ? = inconclusive; / = not tested or not shown; [ ] = remark or other dose. Calls come from the whole dose curve; as a rule, active = well fitted curve in the direction sought with a large enough effect; inconclusive = small, poorly fitted or top-dose-only effect, or another doubt; inactive = no such curve, though single readings can be large; an effect the other way counts as inactive or inconclusive. Potency is the fitted concentration of half-maximal effect.

SMILES	NPC1 prom act	Luc counter	FLuc modulator	Rab9 promoter act	SMN2 splice up
Cc1cc(COc2ccccc2OCc2cc(C)no2)on1	3.4%	-0.3%	0.7%	-3.0%	0.6%
COc1cc(OC)c2c(C)c(CC(=O)N3CCCCC3)c(=O)oc2c1	/	/	-3.9%	/	8.0%
Cc1ccc(O)c(NC(=S)NC(=O)CC(C)C)c1	?	-4.8%	16.9µM*	?	12.6µM*
COc1ccc(-c2nn(-c3ccccc3)cc2C(=O)Nc2ccc(C(=O)O)cc2)cc1	3.9%	/	10.7µM*	-2.0%	/
Cc1ccc(Cl)cc1NC(=O)Nc1cccc(OCc2cc(=O)n3ccccc3n2)c1	/	/	-7.0%	/	/
C(CCc1nnc2c(n1)CCCC2)Cc1nnc2c(n1)CCCC2	/	-0.6%[7.66 µM]	/	/	0.1%[9.22 µM]
c1ccc(OCc2nc3ccccc3[nH]2)cc1	2.82µM*	-20.2%	12µM*	3.98µM*	12.6µM*
CC(C)OC(=O)c1cc2ccccc2[nH]1	0.6%	1.1%	?	-1.2%	-25.1%
CN(C)/C=C/C(=O)c1ccc(F)cc1	-2.8%	-2.7%	-8.5%	10.8%	-12.0%
Cc1ncoc1C(=O)Nc1ncc([N+](=O)[O-])s1	0.708µM*	11.2µM*	6.75µM*	0.316µM*	4.47µM*
CCOc1ccc(OCc2ccc(C(=O)OCc3ccccn3)o2)cc1	?	-3.7%	?	0.891µM*	8.91µM*
CSc1ccccc1OCc1cc(C(=O)N2CCN(c3ccccc3)CC2C)no1 (configuration not stated)	?	/	15.1µM*	4.47µM*	/
COc1ccccc1Nc1nnc(SCC2CCCCO2)s1 (configuration not stated)	3.55µM*	8.91µM*	1.51µM*	2.51µM*	?
CCOC(=O)c1ccc(NS(=O)(=O)c2cc(Br)cc3c2N(C(C)=O)C(C)C3)cc1 (configuration not stated)	/	/	?	/	-68.7%
COc1ccc(/C=C2\N=C(c3ccccc3Cl)NC2=O)cc1	-29.9%	/	1.69µM*	-15.8%	/
CC(=O)c1sc(NC(=O)c2cnc(Cl)c(Cl)c2)nc1C	3.2%	/	?	-4.4%	/
CCn1cc(/C=N\NC(=O)c2c[nH]c3ccccc23)c(C)n1	14.6%	-0.5%	21.3µM*	19.4%	27.0%
CCC/C(C)=C/c1ccc(CC)cn1	1.0%	/	9.53µM*	0.2%	/
COc1ccc(NC(=O)n2ncc3c(C)cccc32)cc1OC	2.24µM*	/	1.9µM*	3.16µM*	/
c1ccc(CSc2nnc(Cc3ccccn3)o2)cc1	?	-4.0%	?	?	-0.8%
CCC(C)c1ccc(NC(=O)C2=CC=CN3CCS(=O)(=O)N=C23)cc1 (configuration not stated)	18.7%	/	2.13µM*	?	/
Cc1ccc(/C=N/Nc2cn[nH]c(=O)n2)o1	-1.8%	-5.2%	-16.4%	11.7%	13.3%
COc1cc(/C=N/N2C(=O)C3C4C=CC(CC4)C3C2=O)ccc1O (configuration not stated)	1.4%	/	?	6.3%	/
Cc1cc(C(=O)COC(=O)C2CCN(C(=O)c3ccc(Cl)cc3)CC2)c(C)n1CC1CCCO1 (configuration not stated)	-3.8%	0.8%	15.1µM*	8.0%	2.9%
CCCCNC(=O)c1ccc2c(c1)ncn2-c1cc(OC)ccc1OC	/	/	-2.3%	/	/
COCCN(C(=O)Cc1cccs1)C(C(=O)NC1CCCC1)c1cc(OC)c(OC)c(OC)c1 (configuration not stated)	?	-0.8%	4.78µM*	?	/
CCN=C(N)CSS(=O)(=O)O	/	-4.0%[7.66 µM]	/	/	-8.3%[9.22 µM]
COc1ccccc1-c1cc2nc(C)cc(C)n2n1	26.6%	/	15.1µM*	17.6%	/
CCC(=O)Nc1ccc2c(c1)Cc1cc(NC(=O)CC)ccc1-2	29.4%	/	1.8%	?	/

Compound activity: PubChem, National Center for Advancing Translational Sciences (NCATS)
